Compound activity deposited in PubChem by several laboratories.
In the library only some 1% were active in any assay of this set; here they are far more common.
Bfl-1 A1 inh = inhibitors of the anti-apoptotic protein A1, read as caspase activation; MEF A1-2A-BIM cells, Caspase-Glo 3/7 luminescence, 3 h; percent of clofoctol response, vehicle zero; AID 2462; 0.066% of 330,000 active; caspase activation, % (test concentration not listed);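 active means over half of replicate activation scores above 10%, or exactly half above 10 with the replicate mean above 10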
H9c2 TAG inh = triacylglycerol accumulation inhibition; H9c2 cells, Nile Red lipid (TAG) fluorescence; cells loaded with 200 µM oleic acid; inhibition, % at 12.5 µM; 0.66% of 230,000 active; AID 651582;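 active means pattern-corrected inhibition of lipid staining of at least 50% with the nuclear-stain viability signal not falling by more than 50%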;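 further: 0% = DMSO wells and 100% = triacsin C control wells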
Efflux pump inh = inhibitors of Candida antifungal efflux pumps expressed in yeast. S. cerevisiae Candida pump triplex, Nile Red efflux. 0.44% of 330,000 active. inhibition, % at 10 µM. AID 485275;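 active means plate passing quality check with inhibition over a set limit, or well fluorescence over plate mean plus 4 SD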;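 further: Nile Red retained in pooled yeast measured as flow cytometry median fluorescence; 0% = buffer negative control and 100% = Enniatin B positive control; higher means more Nile Red kept so more efflux inhibition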
NPR2 activator = GC-B (human) receptor activation | AID 1920062 | activation, % at 10 µM | P20594 | 0.11% of 370,000 active | HEK293-GC-B cells, CNP EC30, cGMP TR-FRET; 0% at EC30 CNP, 100% saturating CNP;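 active means activation at 10 µM reaching about 35% in either raw or pattern-adjusted values, limit read from the data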
Target sequence (P20594 whole entry, looked up): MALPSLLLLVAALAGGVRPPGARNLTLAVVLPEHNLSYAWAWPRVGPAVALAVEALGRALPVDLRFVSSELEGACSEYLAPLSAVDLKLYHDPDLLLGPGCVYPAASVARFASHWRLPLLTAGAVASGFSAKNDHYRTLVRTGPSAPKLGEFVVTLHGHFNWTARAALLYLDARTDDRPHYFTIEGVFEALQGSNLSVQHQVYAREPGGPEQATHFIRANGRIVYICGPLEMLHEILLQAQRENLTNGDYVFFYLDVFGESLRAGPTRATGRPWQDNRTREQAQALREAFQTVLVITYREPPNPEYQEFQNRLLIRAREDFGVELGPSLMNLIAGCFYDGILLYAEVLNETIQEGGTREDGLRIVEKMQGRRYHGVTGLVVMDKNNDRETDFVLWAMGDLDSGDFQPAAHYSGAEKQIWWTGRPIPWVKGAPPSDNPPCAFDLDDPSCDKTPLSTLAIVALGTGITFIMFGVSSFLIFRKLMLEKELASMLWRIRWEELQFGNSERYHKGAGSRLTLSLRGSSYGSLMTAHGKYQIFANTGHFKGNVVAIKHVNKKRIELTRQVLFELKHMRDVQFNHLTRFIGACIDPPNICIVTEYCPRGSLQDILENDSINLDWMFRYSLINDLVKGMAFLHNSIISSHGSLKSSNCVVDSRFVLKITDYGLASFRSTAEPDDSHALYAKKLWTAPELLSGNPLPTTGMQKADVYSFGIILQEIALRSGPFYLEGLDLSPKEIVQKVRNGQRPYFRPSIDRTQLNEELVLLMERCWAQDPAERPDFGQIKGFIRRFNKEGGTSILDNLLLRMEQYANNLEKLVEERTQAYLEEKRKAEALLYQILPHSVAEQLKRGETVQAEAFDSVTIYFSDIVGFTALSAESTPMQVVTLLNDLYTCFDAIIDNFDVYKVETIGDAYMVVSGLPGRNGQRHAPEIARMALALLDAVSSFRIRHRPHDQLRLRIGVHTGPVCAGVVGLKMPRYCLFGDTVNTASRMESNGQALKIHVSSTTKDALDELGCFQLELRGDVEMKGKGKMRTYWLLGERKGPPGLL
HSV replic up = HSV replication enhancement; HSV replication augmentation in cells, fold increase; maximum fold increase; AID 1956; 0.005% of 220,000 active; in the data active means maximum fold increase above about 1.5; tested in PC3 cells
NPR1 activator = GC-A (human) enzyme activation. P16066. HEK293 GC-A cells, cGMP TR-FRET, EC30 ANP; 0% at EC30 ANP, 100% saturating ANP. activation, % at 10 µM. 0.14% of 370,000 active; in the data active means activation above about 40%
H9c2 TAG conf = triacylglycerol accumulation inhibition, confirmation; shares compounds with H9c2 TAG inh; H9c2 lipid accumulation, Nile Red fluorescence; cells loaded with 200 µM oleic acid; 71% of 990 active; AID 651629; inhibition, % at 12.5 µM;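 active means mean inhibition across replicates of 40% or more; inactive means mean inhibition below 40%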;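 further: plate controls were DMSO only wells for no effect and Triacsin C treated wells for full effect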
* marks the source's active call; other numbers are inactive results; i = inactive; nt = not tested or not shown; ! = repeats disagree.

SMILES	Bfl-1 A1 inh	H9c2 TAG inh	Efflux pump inh	NPR2 activator	HSV replic up	NPR1 activator	H9c2 TAG conf
COc1ccc(COc2cc(-c3cccc(OC)c3)nc3ccc(NC(=O)c4ccc(C)cc4)cc23)cc1	1	28	0	26	i	24	nt
O=C(COC(=O)C1=COCCO1)NCc1ccc(Cl)cc1Cl	nt	66*	nt	5	nt	2	9
COc1ccc(CNC(=O)C2CCN(c3nc(-c4ccccc4)nc4c3CCC4)CC2)cc1	0	52*	0	2	nt	-4	41*
COP(=O)(O)C[C@@H]1CCc2cc(C)cc([C@H](CC(C)C)NC(=O)OCc3ccccc3)c2O1	nt	nt	nt	5	nt	4	nt
CC(C)[C@H]1/C(=C/C2CC2)N2C(=O)C[C@H](c3ccccc3)N=C2N1C	nt	nt	nt	-4	nt	-1	nt
CCCCN1C=C(C(=O)OC)C(c2ccccc2C(F)(F)F)C(C(=O)OC)=C1	0	54*	0	-2	i	-3	31
COc1ccc(CC(N)c2csc(NC(=O)Nc3ccccc3C(C)C)n2)cc1 (centres undefined)	nt	58*	nt	-3	nt	-14	42*
CCOc1cc(/C=C2\SC(=Nc3ccc(F)cc3)N(c3ccc(F)cc3)C2=O)ccc1OCC(=O)O	-1	nt	0	nt	i	nt	nt
COc1cc2c(cc1OC)CN(C(=S)Nc1ccccc1Cl)CC2	0	62*	0	0	i	4	6
Cc1ccc(Nc2nc(OC(C(F)(F)F)C(F)(F)F)nc(N3CCOCC3)n2)cc1	0	100*	0	-3	i	0	93*
COc1ccc(NS(=O)(=O)c2cccc(C(=O)N/N=C/c3cn(-c4ccccc4)nc3-c3ccccc3)c2)cc1	0	60*	0	2	i	0	62*
CCC(CC)NCc1ccc2c(c1)c1ccccc1n2CC	0	52*	0	0	i	-11	37
O=C(Nc1ccc(F)cc1)OCc1cn(Cc2c(F)cccc2F)nn1	nt	nt	nt	5	nt	-1	nt
CCn1ncc(/C=N/N=C2\CCC3C4CCc5cc(O)ccc5C4CCC23C)c1C (centres undefined)	0	52*	0	-3	i	-5	48*
O=C(C(=Cc1ccc(O)cc1)c1ccccc1)c1ccccc1	nt	nt	nt	-11	nt	-8	nt
COc1ccc(C[C@H]2CN3C(=NC[C@@H]3Cc3ccc(O)cc3)N2C[C@H](C)NC(=O)CCC2CCCCC2)cc1	1	51*	0	1	i	2	39
CCCCCC(=C/c1ccccc1)/C=N/Nc1ccc(S(=O)(=O)N2CCOCC2)cc1[N+](=O)[O-]	nt	83*	nt	1	nt	0	81*
N=c1n(CCO)c2ccccc2n1CCOc1ccc(Cl)cc1Cl	0	91*	0	1	i	-3	64*
Cc1nc2sc(C(=O)NCc3nccs3)c(N)c2c(C)c1Cl	nt	nt	nt	6	nt	11	nt
O=C(C#Cc1ccccc1)c1ccc([N+](=O)[O-])cc1	nt	-14	nt	33	nt	39	nt
CC(=O)Nc1cccc(-c2ccnc3c2CC(C)(C(=O)NCc2ccc(N(C)C)cc2)O3)c1 (centres undefined)	nt	57*	nt	11	nt	0	54*
O=C(CCl)Nc1cc2[nH]c(=O)[nH]c2cc1Br	-1	51*	0	0	i	-1	69*
COc1ccc(NC(=S)N(CCCN2CCCC2)Cc2cccn2Cc2ccc(Cl)cc2)cc1Cl	0	71*	0	-12	i	-28	56*
O=C(CCC1CCCCC1)NCCN1C2=NC[C@@H](Cc3ccccc3)N2C[C@H]1Cc1ccc(O)cc1	0	63*	nt	-7	i	0	62*
O=c1nc2s/c(=C\c3ccco3)c(=O)n2nc1Cc1ccc(F)cc1	0	nt	0	0	i	3	nt
SMILES	Bfl-1 A1 inh	H9c2 TAG inh	Efflux pump inh	NPR2 activator	HSV replic up	NPR1 activator	H9c2 TAG conf
COc1ccc(/C=c2\sc3nc(=O)c(C)nn3c2=O)c(OC)c1	1	-6	0	-6	i	-3	nt
CCOc1ccc(CCNC(=O)CCc2nc(-c3ccc(OC)cc3)no2)cc1OCC	0	52*	0	2	i	-4	39
O=C(c1ccc(F)c(F)c1)N1CCC(Oc2cccnc2)CC1	nt	nt	nt	1	nt	3	nt
Clc1cccc(Nc2nc(-c3ccncc3)nc3ccccc23)c1	0	67*	0	14	i	22	52*
O=S(=O)(c1ccc(F)cc1)N1CCC(c2nc3ccccc3o2)CC1	nt	nt	nt	2	nt	-4	nt
O=C1C(=C2SCCCS2)CC/C1=C\c1ccc(F)cc1	-7	0	0	3	i	12	nt
O=C1C(c2cc(=O)c3ccccc3[nH]2)=C(O)c2ccccc21	-6	nt	0	-10	i	11	nt
Cc1ccc(O)c(C(=O)c2cnc3c(c2)CN(C)C(=O)N3)c1	0	nt	0	-1	i	1	nt
FC(F)(F)c1cc(N2CCOCC2)nc(-c2ccccc2)n1	0	nt	-7	-3	i	3	nt
O=C(OCc1cn(Cc2ccc(C(F)(F)F)cc2)nn1)N1CCOCC1	nt	nt	nt	3	nt	2	nt
O=C(CSc1nnc(-c2cnccn2)n1-c1ccccc1)Nc1ccc2cn[nH]c2c1	nt	nt	nt	-4	nt	1	nt
COc1ccc(NC(=O)C2(C)Cc3c(-c4ccc5c(c4)OCO5)ccnc3O2)cn1 (centres undefined)	nt	52*	nt	9	nt	3	53*
CCOC(=O)c1ccc(NC(=O)c2c(N)n(C)c(=O)n(C)c2=O)cc1	-1	nt	0	-5	i	2	nt
CS(=O)(=O)Oc1ccc2c(c1)O/C(=C\C=C\c1ccccc1)C2=O	-1	54*	0	-1	nt	-9	3
COC(=O)[C@]12C[C@H](CC(=O)N3CCCC3)C(=O)N(Cc3cccc4ccccc34)C1=C[C@H](COCc1ccccc1)O[C@@H]2C	nt	nt	nt	5	nt	-4	nt
Oc1c(C(c2cccs2)N2CCN(c3ccccc3)CC2)ccc2cccnc12 (centres undefined)	4	nt	0	nt	nt	nt	nt
COc1ccccc1NC(=O)Nc1nc(C(N)C2CCCCC2)cs1 (centres undefined)	nt	52*	nt	2	nt	2	33
